PrPC TRFRET – inhibitors of human cell surface prion protein PrPC. P04156. TR-FRET read-out. inhibition, % at 13.8 µM. hit rate 0.43% among 370,000; in the data active = inhibition above about 24%; note: 0% = median of the test wells and 100% = reference compound wells
PrP 5UTR inh – inhibition of PrP 5' UTR reporter expression. cell-based PrP 5' UTR mRNA reporter, plate reader. AID 488862. inhibition, % (concentration not given with the values). hit rate 0.35% among 340,000; in the data active = inhibition above about 52%; note: 0 = median of the neutral control wells
3CLpro inhibitor – SARS-CoV 3CLpro protease inhibition | P0C6X7 | recombinant SARS-CoV 3CLpro, quenched FRET peptide cleavage | inhibition, % at 6 µM | hit rate 0.14% among 290,000 | AID 1706; in the data active = inhibition above about 12%
CCHF vOTU inh-1 – CCHFV vOTU protease inhibition; Pep-AMC fluorescence; inhibition, % at 11.5 µM; hit rate 0.55% among 370,000; AID 651958; note: 0% = vehicle wells with enzyme and 100% = no enzyme wells
CCHF vOTU inh-2 – confirmation of CCHF virus vOTU protease inhibitors; shares compounds with CCHF vOTU inh-1; Recombinant CCHFV vOTU, Pep-AMC fluorescence; inhibition, % at 11.5 µM; hit rate 17% among 1,900; AID 686976
Numbers without * were called inactive; / = no result shown. Hits are enriched below; roughly 1.3% of the tested compounds scored in any of these assays. Cut-off read from the data, not from the text of the source, unless noted: active = inhibition above about 30%; inactive = the rest.

SMILES	PrPC TRFRET	PrP 5UTR inh	3CLpro inhibitor	CCHF vOTU inh-1	CCHF vOTU inh-2
O=C(NCCc1ccccc1)C1CCN(C2CCN(Cc3ccco3)CC2)CC1	-5.7	-5.6	-2.1	-5.7	/
CCOc1cc(C2NC(=O)NC(c3ccccc3)=C2C(C)=O)ccc1OCC(N)=O (stereo unspecified)	0.1	1.2	-0.1	-3.9	/
CN(C)c1ccc(NC(=O)COC(=O)c2cc(=O)c3ccccc3o2)cc1	-6.9	-24.7	6.5	35.4*	-14.8
CCCCCCOC(=O)C1=C(C)NC(=O)NC1c1ccc(O)cc1 (stereo unspecified)	7.3	-9.8	2.6	1.5	/
CCCC(=Nc1ccc(N)cc1)C1=C(O)C(C(=O)OC)C(C)(C)CC1=O (stereo unspecified)	-11.9	-9.2	1.9	102.7*	3.2
CCn1nnnc1SCC(=O)N1N=C(c2cccs2)CC1c1cccs1 (stereo unspecified)	-7.9	-17.3	/	29.5*	-13.6
Cc1ccc([C@@H]2CC(=O)[C@@H]3CN(S(=O)(=O)c4ccc(C)cc4)[C@H](c4ccc(Cl)cc4)C[C@@H]3N2S(=O)(=O)c2ccc(Cl)cc2)cc1	-5.5	/	/	31.2*	-19.7
CCc1cc(-c2cnnn2Cc2ccccc2)ccc1-c1cn(CC(C)C)nn1	3.4	/	/	29.6*	-9.8
CC(C)(C)c1ccccc1NC(=O)Nc1nc(C(N)Cc2ccc(F)cc2)cs1 (stereo unspecified)	4.1	/	/	30.2*	-23.3
C=CCn1c(COc2ccc(C)cc2)nnc1SCC(=O)c1ccc(-c2ccccc2)cc1	7.2	/	/	29.8*	19.2
Cc1cc(C)n2c(SCc3ccccc3Cl)nnc2n1	13.2	-50.3	-0.3	9.2	/
O=S(=O)(N/N=C\C=C\c1ccccc1)c1ccccc1	-1.2	-19.4	2.9	3.4	/
CCc1nc2c(OCCC3CCCCC3)cccn2c1N(C)C(=O)CC(C)C	4.8	/	/	17.8	/
O=C(NCCN1CCN(c2ccccc2F)CC1)C1c2ccccc2C(=O)N2CCc3ccccc3C12 (stereo unspecified)	-4.7	-10.8	5.0	10.7	/
O=C(COC(=O)c1ccc([N+](=O)[O-])s1)c1ccc[nH]1	-18.8	-18.0	/	58.3*	49.5*
COc1ccc(C2/C(=C(/O)c3ccc(C)cc3)C(=O)C(=O)N2c2ccccn2)cc1OC (stereo unspecified)	1.5	-29.3	-1.9	10.0	/
COc1ccc(C(=O)N(Cc2ccco2)Cc2cccs2)c(O)c1	-8.1	26.5	-0.3	34.4*	-1.1
O=C1CCCN1c1ccc([N+](=O)[O-])cc1	-27.1	/	/	11.2	/
CCOC(=O)c1c(/N=C/c2cc([N+](=O)[O-])ccc2O)sc(C)c1C	-13.1	-40.4	-3.4	30.2*	13.5
CCCN(C(=O)c1cn(CCC)c2ccccc12)c1ccc(Oc2cccnc2)cc1	18.6	/	/	38.3*	2.6
CC(=O)N1CCc2cc(S(=O)(=O)NC(C(=O)Nc3ccc4c(c3)OCCO4)C(C)C)ccc21 (stereo unspecified)	-5.3	-8.1	2.4	29.8*	-6.8
COC(=O)c1ccc2nc(-c3ccc4c(c3)OCO4)cn2c1	2.3	39.1	-0.5	-14.8	/
O=C(COC(=O)c1ccc([N+](=O)[O-])s1)NC(=O)NCc1ccccc1	-34.0	-11.9	5.6	53.1*	48.4*
C=CCOc1nc(-c2ccccc2Cl)nc2ccccc12	3.8	-38.7	-2.5	8.3	/
COc1ccc(S(=O)(=O)NCC(c2ccco2)N2CCc3ccccc3C2)cc1 (stereo unspecified)	-3.5	-19.4	/	34.9*	-6.6
SMILES	PrPC TRFRET	PrP 5UTR inh	3CLpro inhibitor	CCHF vOTU inh-1	CCHF vOTU inh-2
CCc1ccc([C@H]2[C@@H]3C(=O)C[C@@H]4C(=O)N(C)C(=O)[C@@H]4[C@@H]3CN2S(=O)(=O)c2ccc(C)cc2)cc1	-2.1	/	/	30.4*	-7.0
CC12CCC(C(=NO)C1=O)C2(C)C (stereo unspecified)	1.6	-14.9	/	35.6*	-17.1
COC(=O)CCCCC1SCC(NC(=O)c2ccccc2)C1=O (stereo unspecified)	0.6	-16.4	-2.4	-0.9	/
CC1(Cc2ccccc2OC(F)(F)F)C(=O)Nc2ccc(S(=O)(=O)NC3CCCCC3)cc21 (stereo unspecified)	20.1	/	/	10.9	/
CCCn1c(N)c(N(CCOC)C(=O)c2ccc(C#N)cc2)c(=O)[nH]c1=O	-0.3	-11.7	-2.6	3.6	/
COc1ccc(C(CNC(=O)C(=O)NC2CCCCC2)N2CCN(C)CC2)cc1 (stereo unspecified)	-7.5	-3.6	/	31.7*	-13.6
Cc1ccc(N2CC(O)=C(c3ccccc3)C2=N)cc1	7.3	-34.3	3.6	-11.7	/
COc1ccc(-n2c(/C=C/c3ccc(O)cc3)nc3ccccc3c2=O)cc1	-6.0	2.9	-4.0	4.0	/
COC(=O)[C@]12C[C@H](CC(=O)NCc3cccc(C(F)(F)F)c3)C(=O)N(Cc3ccc(Cl)cc3Cl)C1=C[C@H](C(C)(C)C)O[C@@H]2C	-11.5	/	/	31.8*	15.0
O=S(=O)(Cc1ccccc1Cl)NCc1ccccc1	1.1	-19.5	-1.5	-7.7	/
CN1CCS/C1=C/C=C1\SC(=S)N(CC(=O)O)C1=O	-53.9	-19.5	0.8	34.6*	10.2
FC(F)Sc1ccc(Nc2ncnc3nc[nH]c23)cc1	4.4	-87.7	1.2	13.3	/
CN(CC(=O)Nc1cccc(F)c1)C(=O)c1cn(-c2ccccc2)nc1-c1ccc(Cl)cc1	0.9	-2.0	/	17.3	/
COc1cc2cnncc2cc1OC	-3.8	-50.1	0.6	-4.1	/
O=C(Cn1c(C(=O)OCCO)cc2ccccc21)c1ccccc1	1.1	-21.3	-2.5	15.4	/
O=C(COC(=O)c1ccc([N+](=O)[O-])s1)NCc1ccc(F)cc1	-23.5	-27.2	-0.6	71.3*	77.4*
CC1CCCN(c2ccc(C(=O)NCc3ccc4c(c3)OCO4)cc2[N+](=O)[O-])C1 (stereo unspecified)	-7.2	-17.0	3.9	30.8*	-12.5
CCn1c(=O)c(C(=O)NCc2ccc(OC)cc2)c(O)c2ccccc21	4.7	-5.0	0.8	-2.5	/
CNC(=O)c1cc(C(=O)c2ccc(Cl)cc2)c(Br)[nH]1	2.5	-29.6	-0.5	-10.4	/
CC(C)Cc1nnc(NC(=O)c2cc(S(=O)(=O)N(C)C)ccc2N2CCCC2)s1	-1.2	-5.4	1.9	8.9	/
O=C(Cc1ccc(F)cc1)Nc1cc(S(=O)(=O)N2CCOCC2)ccc1N1CCCCC1	6.0	/	/	-8.5	/
COc1ccccc1C(=O)Nc1ccc(NC(=O)C2CCCCC2)nc1	8.8	-2.5	0.8	39.4*	-20.6
CCOc1cccc(CNc2ccc(O)cc2)c1OCc1ccc(Cl)cc1	-3.1	-42.1	2.6	31.0*	-2.0
Cc1ccc(OCc2cc(C(=O)N3CCC(C(O)C(C)C)CC3)no2)cc1C (stereo unspecified)	12.3	-21.6	-0.9	33.3*	-9.3
COc1cccc(N(C(=O)Cn2nnc3ccccc32)C(C(=O)NCc2ccco2)c2cccnc2)c1 (stereo unspecified)	5.0	-16.9	1.4	12.4	/
O=[N+]([O-])c1cccc(-c2cn3nc(-c4ccccc4)c(-c4ccccc4)nc3n2)c1	-4.4	-6.4	7.1	5.7	/

High-throughput results: PubChem BioAssay, several laboratories
